According to PubChem BioAssay:
“And” between values parts separate entries of the source, which are not always exact repeats. Identical values can stand only once.

Experiments:
[1] = system: Human papillomavirus type 1a protein E7 (residues 44-93); assay: small molecules binding HPV E7 44-93 – biochemical, small-molecule microarray, residues 44-93, 635 nm fluorescence, primary screen (AID 1108); conditions: fluorescence 635 nm, higher = more signal;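 further: E7 fragment applied at 1 µg/mL in TBST for 1 h at 4 C; score combines spot fluorescence with its signal to noise ratio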
[2] = hepatitis C replication reporter changes, two-sided – Huh7 cells, luciferase reporter, HCV replication inhibitor project, primary screen (AID 1109); conditions: Huh7 HCV replicon luciferase reporter, 48 h; higher = more signal;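 further: huh7 hepatoma cells harbouring a luciferase neomycin HCV replicon reporter; luciferase luminescence as measure of HCV replicon replication; test concentration not given here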
[3] = target: Left-right determination factor 2 (Homo sapiens) (UniProt O00292); assay: small molecules binding LEFTY2 protein – biochemical, small-molecule microarray, 635 nm fluorescence scan, primary screen (AID 1110); conditions: higher = more signal
Chain of Left-right determination factor 2 (Homo sapiens) (O00292 whole entry, looked up): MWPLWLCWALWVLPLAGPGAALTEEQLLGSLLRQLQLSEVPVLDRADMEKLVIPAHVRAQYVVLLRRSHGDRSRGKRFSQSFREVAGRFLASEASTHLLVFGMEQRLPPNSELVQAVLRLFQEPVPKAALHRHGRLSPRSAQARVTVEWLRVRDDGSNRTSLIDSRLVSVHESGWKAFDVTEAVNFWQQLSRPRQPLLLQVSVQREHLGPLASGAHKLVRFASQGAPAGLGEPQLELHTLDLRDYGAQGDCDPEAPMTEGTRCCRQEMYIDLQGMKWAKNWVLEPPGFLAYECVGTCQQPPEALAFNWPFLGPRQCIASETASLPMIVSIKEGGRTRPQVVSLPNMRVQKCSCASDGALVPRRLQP

[4] = target: Calmodulin-1 (Homo sapiens) (UniProt P0DP23); assay: small molecules binding calmodulin-1 with EGTA – biochemical, small-molecule microarray, Cy5-labelled CALM1, profiling panel (AID 1111); conditions: Cy5-CALM1 binding fluorescence, higher = more signal;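 further: labelled calmodulin applied in Tris saline Tween buffer holding calcium plus EGTA and DTT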
[5] = target: Calmodulin-1 (Homo sapiens) (UniProt P0DP23); assay: small molecules binding Ca-loaded calmodulin-1 – biochemical, small-molecule microarray, Cy5-labelled CALM1, plus calcium, artefact control for SMM control-protein annotation, profiling panel (AID 1112); conditions: Cy5-CALM1 binding fluorescence, higher = more signal;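 further: score merges spot fluorescence with signal to noise from triplicate slides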
[6] = probe aWnt5a binding to arrayed compounds – biochemical, biotinylated probe, 635/667 nm fluorescence, primary screen (AID 1113); conditions: small-molecule microarray, higher = more signal;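 further: score merges 667 nm fluorescence intensity with signal-to-noise per printed feature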
[7] = probe aShh binding to arrayed compounds – biochemical, biotinylated probe, 635/667 nm fluorescence, primary screen (AID 1114); conditions: small-molecule microarray, higher = more signal;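 further: probe is biotin-labelled aShh protein from a stem cell growth factor screen; measures binding of labelled protein to compounds printed on the slide; score merges feature fluorescence at 667 nm with signal-to-noise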
[8] = probe aNog binding to arrayed compounds – biochemical, biotinylated probe, 635/667 nm fluorescence, primary screen (AID 1115); conditions: small-molecule microarray, higher = more signal;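 further: probe is biotinylated aNog protein used at 0.15 µg/mL for 1 h at 4 C; z-score combines 667 nm fluorescence of each spot with its signal to noise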
[9] = target: Torsin-1A-interacting protein 1 (Homo sapiens) (UniProt Q5JTV8); assay: compound microarray binding of lysate hLAP1 – cell lysate, small-molecule microarray, COS7 lysate, 635/667 nm fluorescence, primary screen (AID 1116); conditions: 635 nm fluorescence, higher = more signal
Chain of Torsin-1A-interacting protein 1 (Homo sapiens) (Q5JTV8 whole entry, looked up): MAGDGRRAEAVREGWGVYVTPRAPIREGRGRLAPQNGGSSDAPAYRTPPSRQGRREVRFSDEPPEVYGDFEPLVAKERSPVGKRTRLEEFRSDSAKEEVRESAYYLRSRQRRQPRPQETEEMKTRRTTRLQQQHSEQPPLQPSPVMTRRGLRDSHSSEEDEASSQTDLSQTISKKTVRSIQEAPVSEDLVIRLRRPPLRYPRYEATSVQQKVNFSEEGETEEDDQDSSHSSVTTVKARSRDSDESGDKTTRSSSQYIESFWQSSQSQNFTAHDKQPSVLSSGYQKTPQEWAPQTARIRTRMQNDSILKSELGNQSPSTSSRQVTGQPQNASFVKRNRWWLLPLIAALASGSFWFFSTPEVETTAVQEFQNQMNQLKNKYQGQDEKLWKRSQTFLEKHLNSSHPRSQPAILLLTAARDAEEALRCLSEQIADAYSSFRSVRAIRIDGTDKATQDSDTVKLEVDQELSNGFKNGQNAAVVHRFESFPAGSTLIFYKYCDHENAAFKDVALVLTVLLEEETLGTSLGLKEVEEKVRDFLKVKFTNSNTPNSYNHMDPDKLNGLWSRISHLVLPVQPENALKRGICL

[10] = target: Alpha-bungarotoxin (Bungarus multicinctus) (UniProt P60615); assay: compounds binding labelled alpha-BTX control protein – biochemical, small-molecule microarray, Alexa647 label, 635/667 nm fluorescence, artefact control for SMM control protein annotation, profiling panel (AID 1117); conditions: alpha-BTX-A647 binding fluorescence, higher = more signal
Chain of Alpha-bungarotoxin (Bungarus multicinctus) (P60615 whole entry, looked up): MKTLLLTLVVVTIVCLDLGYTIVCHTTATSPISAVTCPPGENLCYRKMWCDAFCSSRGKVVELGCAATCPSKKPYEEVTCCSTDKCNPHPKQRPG

Compound	composite z-score [1]	z-score [2]	composite z-score [3]	composite z-score [4]	composite z-score [5]	composite z-score [6]	composite z-score [7]	composite z-score [8]	composite z-score [9]	composite z-score [10]
C=CCN(CCCC)C(=O)C1N(C(C)(C)CO)C(=O)C2C(C(=O)O)C3C=CC21O3 (stereo not given)	-1.32 and -1.36	-0.299 and 0.145	-3.24 and -2.31	-0.742 and -0.335	1.1 and 0.491	-0.297 and -0.169	-0.0626 and -0.23	-0.0094 and 0.125	-1.24 and -2.03	-1.41 and -0.821
CCOC(=O)c1ccc(NC(=O)O[C@H]2[C@H](OC(=O)Nc3ccccc3)[C@H](OC(=O)Nc3ccccc3)[C@@H](OC)O[C@@H]2CO)cc1	1.2 and 1.34	-3.29 and -3.49	0.899 and 0.291	2 and 2.1	0.0672 and 0.407	0.0438 and -0.0417	0.113 and 0.337	0.576 and 0.978	1.74 and 1.88	1.86 and 2.87
C=CCN(C(=O)C1N(C(C)(C)CO)C(=O)C2C(C(=O)O)C3C=CC21O3)c1ccc(OC)cc1 (stereo not given)	-0.391 and -1.24	1.82 and -0.0108	-2 and -4.13	-0.547 and -0.928	0.455 and -0.116	-0.256 and -0.116	0.0611 and -0.283	0.265 and -0.0827	1.86 and -0.125	-2.34 and -2.48
COc1ccc(COC(=O)NN=C2C[C@@H](O)[C@@H](O)[C@@H]3[C@@H]4C(=O)N(C(C)(C)C)C(=O)[C@@H]4CC[C@H]23)cc1	1.01	-0.167	0.0311	-0.0989	-0.143	-0.1	0.0469	-0.242	0.677	0.7
C=CCN(CCCC)C(=O)C1N(CCOCCO)C(=O)C2C(C(=O)O)C3C=CC21O3 (stereo not given)	-0.0707 and -0.913	0.367 and 0.91	-2.91 and -1.58	-0.794 and -0.296	-0.0435 and 0.108	-0.256 and -0.287	-0.138	-0.216 and -0.352	1.59 and -0.819	-1.59 and -0.552
COC(=O)C1=C(C)N(Cc2ccccc2)C2=C3C(=O)N(C)C(=O)[C@@H]3[C@@](O)(C(=O)OC)C(=O)N2[C@@H]1c1ccccc1	-0.517 and 0.0656	-0.0888 and 1.05	0.356 and 0.796	-0.403 and -0.324	-0.668 and -0.691	-0.124 and -0.0735	-0.0035 and -0.16	-0.0705 and -0.272	0.015 and -0.101	0.871 and 0.167
COC(=O)C1=C(C)N(Cc2ccccc2)C2=C(C(C)=O)C[C@@](O)(C(=O)OC)C(=O)N2[C@@H]1c1ccccc1	0.594 and -0.54	-0.347 and 1.11	0.85 and 0.187	-1 and -0.501	-1.13 and -0.338	-0.0512 and -0.18	0.0465 and 0.0121	0.127 and -0.247	0.974 and -0.069	-0.634 and 0.42
C[C@@]1([C@@H](NC(=O)Cc2ccccc2)c2ccc(-c3ccccc3)cc2)C[C@H]1C1CCCCC1	0.208 and 0.778 and 1.16	-2.39 and -1.33 and -0.271	-0.109 and -0.069 and 0.118	1.7 and 1.95 and 1.63	1.26 and 1.28 and 0.753	0.631 and 1.04 and 0	2.22 and 2.04 and -0.493	0.292 and 1.37 and 1.17	-0.288 and -0.307 and 0.775	1 and 0.582 and 1.93
C=CCN(C(=O)C(c1cccs1)N(C(=O)/C=C\C(=O)O)c1ccc(CCO)cc1)c1ccc(OC)cc1 (stereo not given)	-1.01 and -1.64	-0.465 and -0.171	-3 and -5.82	-0.453 and -1.54	0.742 and -0.222	-0.203 and -0.27	-0.0709 and -0.138	-0.541 and -0.126	-1.16 and -1.72	-0.664 and -2.33
C=CCN(C(=O)C1N(CCCCCCO)C(=O)C2C(C(=O)O)C3C=CC21O3)C(C)(C)C (stereo not given)	-1.46 and -0.783	0.31 and -0.387	-3.98 and -3.63	-0.332 and -0.397	0.915 and 0.825	-0.348 and -0.364	-0.221 and -0.123	-0.176 and 0.338	-1.85 and -0.489	-1.42 and -1.95
COC(=O)C1=C(C)N(Cc2ccccc2)[C@]23O[C@](C(=O)OC)(C(=O)N2[C@@H]1c1ccccc1)[C@@H](c1ccccc1)[C@@H]3C(=O)c1ccccc1	0.189 and -0.932	0.989 and 0.471	0.494 and 0.9	1.43 and -1.06	0.589 and -0.256	-0.0417 and -0.137	-0.276 and -0.16	-0.0315 and -0.226	0.296 and -0.228	0.932 and -0.0514
C=CCN(CCCC)C(=O)C(c1cccs1)N(C(=O)/C=C\C(=O)O)c1ccc(CCO)cc1 (stereo not given)	-0.541 and -0.68	-1.03 and 0.741	-2.24 and -2.46	-0.324 and -0.724	0.423 and 0.395	-0.13 and -0.262	-0.0904 and -0.276	-0.0621 and -0.0827	1.13 and -0.803	0.749 and -2.47
COC(=O)C1=C2N(Cc3ccccc3)C(C)=C(C(=O)OC)[C@@H](c3ccccc3)N2C(=O)[C@](O)(C(=O)OC)C1	-0.101 and 0.137	0.591 and 0.406	0.198 and 0.531	0.225 and -0.29	-0.803 and -0.391	-0.169 and -0.237	-0.214 and -0.0914	-0.18 and 0.162	-0.203 and 1.01	0.661 and 0.171
C[C@@H]1CC[C@@H](C(=O)O)N[C@H]1c1ccc(-c2ccco2)cc1	-1.68	-0.305	0.88	-0.547	-1.3	-0.096	-0.299	0.0023	0.195	0.0848
C=C[C@@H](OC)[C@H](O)c1ccc(O)c(F)c1	-0.829 and -1.4	0.0695 and 0.896	-1.68 and -1.07	-0.692 and -1.45	-0.898 and -1.11	-0.328 and -0.268	-0.0553 and -0.0709	-0.564 and -0.908	-0.104 and -0.362	-1.14 and -0.617
C#CCN1C(/C=C/c2ccccc2)C(=O)OC[C@H]1c1ccccc1 (stereo not given in full)	0.267 and 0.514	-1 and -2.09	0.673 and 0.247	-0.451 and -0.295	-0.545 and -0.383	-0.0033 and -0.0607	0.0328 and -0.138	-0.115 and -0.385	0.341 and -0.35	0.348 and -0.144
C=C[C@H](C)[C@@H](O)c1ccc(OCCO)cc1	-1.92 and -0.467	0.15 and 0.616	-1.11 and -1.45	-0.827 and -0.366	0.717 and 0.1	-0.261 and -0.252	-0.289 and 0.0639	-0.194 and -0.381	-0.998 and 0.225	-1.12 and -0.0745
C=C[C@@H](C)[C@H](O)c1ccc(O)c2ccccc12	-0.54 and -1.74	-0.857 and -0.0113	0.265 and -0.863	-1.27 and -1.29	-1.21 and -1.19	-0.224 and -0.283	-0.0035 and -0.0709	-0.157 and -0.299	-0.444 and -0.659	-0.286 and -0.508
COC(=O)C1=C(C)N(Cc2ccccc2)[C@]23O[C@](C(=O)OC)(C(=O)N2[C@@H]1c1ccccc1)[C@@H](C(=O)OC)[C@H]3C(=O)OC	-1.08 and 0.025	-0.685 and 1.33	-0.2 and 0.674	-0.602 and 0.395	-0.636 and -0.505	-0.173 and -0.16	-0.123 and -0.0553	-0.394 and -0.255	0.118 and 0.409	-1 and -0.239
C[N+](C)(C)CCCCNC(=O)[C@H]1C[C@H]2C(=O)N[C@@H](CCCC[N+](C)(C)C)C(=O)N2[C@H]1c1cccc(OCCO)c1	-0.779 and 0.569	-1.34 and -0.59	1.36 and 1.28	-1.49 and -0.367	-0.691 and -0.325	-0.127 and -0.0512	0.0948 and 0.395	-0.249 and -0.234	1.89 and 2.53	-0.559 and 0.47
C=C[C@H](C)[C@H](O)c1ccc(O)c2ccccc12	-0.523 and -0.557	-1.28 and -0.876	-0.796 and -0.399	-1.09 and -1.04	-0.75 and -1.04	-0.244 and -0.12	-0.0769 and -0.138	-0.37 and -0.46	0.159 and -0.0387	0.594 and -0.204
C[C@@H]1CN2[C@@H](CC[C@@H](C)[C@@H]2c2ccc(Br)cc2)C(=O)O1	-0.561 and -0.15	-0.67 and 1.5	0.57 and 0.0106	-0.235 and -0.676	-0.535 and 0.1	-0.148 and -0.206	-0.59 and -0.428	0.0014 and -0.287	-0.0307 and -0.0763	-0.209 and 0.0857
